Test results taken from PubChem BioAssay (Tox21).
Records with an inconclusive call do not appear. A call without a number means that no potency is given here. Active and inactive are the calls of the source. Calls follow the shape of the dose curve; as a rule, active = well fitted inhibition curve with a large enough effect in the repeat runs; inconclusive = weak or mixed curves, or effect the other way; inactive = no such curve, though single readings can be large or run the other way.
Potency is read from the fitted curve at half-maximal effect.

Experiment: qHTS assay to identify small molecule antagonists of the retinoic acid receptor (RAR) signaling pathway (AID 1159552; also: nearly all actives have a fitted effect of over 50% in size)
Conditions: C3RL4 RARE luciferase reporter, retinol-stimulated, 6 h; series mostly up to 92.4 µM
Source text: National Center for Advancing Translational Sciences [NCATS]
NIH Chemical Genomics Center [NCGC]
U.S. Environmental Protection Agency [EPA]
National Institutes of Environmental Health Sciences [NIEHS]
National Toxicology Program [NTP]
U.S. Food and Drug Administration [FDA]
All-trans Retinoic acid (atRA) is the potent natural metabolite of retinol and plays an important role in normal embryonic development and maintenance of cellular phenotype in adult animals. atRA is the activating ligand for the retinoic acid receptors (RARs) which form heterodimers with retinoid X receptors (RXRs) on the retinoic acid response element (RARE). Through activation of the RAR/RXRs nuclear receptors, atRA regulates the transcription of a large number of protein-coding genes and regulatory RNAs. Intracellular levels of atRA are controlled by the retinol signaling pathway (RSP) that regulates the biosynthesis and catabolism of atRA to maintain physiological levels. Chemicals that interfere with the RSP can cause abnormal intracellular levels of atRA and therefore are potential developmental toxicants. To assess compounds for the potential adverse effect on embryonic development through interfering with retinol signaling, a cell-based RARE luciferase reporter gene assay was used. C3RL4 cell line (OARSA/CFSAN/FDA, Laurel, MD) was used to screen Tox21 10K compound library for identifying inhibitors of the RSP.
Tox21 Assay Protocol Summary:
C3RL4 cells were seeded at 1,000/well in 4 uL of assay medium into white solid 1,536-well tissue culture plates (Greiner Bio-One North America Inc. Monroe, NC) using a Multidrop Combi (Thermo Scientific, Waltham, MA) dispenser. After incubation at 37 C and 5% CO2 for an overnight, 23 nL of compounds dissolved in DMSO, positive control or DMSO only were transferred by a Pintool station (Kalypsys, San Diego, CA). One ul of 1 uM (final concentration) of Retinol was added right after the compound addition by using a Flying Reagent Dispenser (FRD) (Aurora Discovery, San Diego, CA). After 6 hr incubation at 37 C and 5% CO2, 5 uL of Amplite Luciferase reagent (AAT Bioquest Inc. Sunnyvale, CA) was added to each assay plate using an FRD. Luminescence was quantified on a ViewLux plate reader (PerkinElmer, Waltham, MA) after 30 min incubation at room temperature.
For CCC(C)(C)c1ccc(CC(C)CN2C[C@@H](C)O[C@@H](C)C2)cc1 (stereo not given in full), the Potency was “inactive”. With Cc1ccc2nc(-c3ccc(N)cc3)sc2c1S(=O)(=O)O the Potency was “inactive”. In the case of NC(=O)C1CO1 (stereo not given), the Potency is reported as “inactive”. For O=[N+]([O-])c1ccc(CO)cc1, the Potency was “inactive”. With CCc1cccc(CC)c1 the Potency was “inactive”. In the case of CCCCCN=C(N)N/N=C/c1c[nH]c2ccc(OC)cc12, the Potency is reported as 13.3 µM (active). For CCN(CC)c1ccc(C=O)c(O)c1, the Potency was “inactive”. With CC(C)C(=O)C(C)C the Potency was “inactive”. With CN(C)CCOc1ccc(/C(=C(/CCCl)c2ccccc2)c2ccccc2)cc1 the Potency was 57.2 µM (active). In the case of CC1=C(/C=C/C(C)=C/C=C/C(C)=C\C(=O)O)C(C)(C)CCC1, the Potency is reported as “inactive”. For CCCCCc1ccc(O)cc1, the Potency was “inactive”. With CCC1(C)C(=O)N(Cl)C(=O)N1Cl (stereo not given) the Potency was “inactive”. For CCN(CC)c1ccc2c(c1)Oc1cc(N(CC)CC)ccc1C21OC(=O)c2ccccc21, the Potency was “inactive”. In the case of CCOC(=O)[C@H](C)O, the Potency is reported as “inactive”. For CN1CCN(c2ccccc2/C=C2\SCCN(c3ccc(Cl)c(Cl)c3)C2=O)CC1, the Potency was 48.6 µM (active). With CCc1cccc(C)c1N(C(=O)CS(=O)(=O)O)C(C)COC (stereo not given) the Potency was “inactive”. For Cc1cc(F)ccc1-c1cc(N2CC[C@@H](O)[C@H]2CO)ncc1N(C)C(=O)C(C)(C)c1cc(C(F)(F)F)cc(C(F)(F)F)c1, the Potency was 42.6 µM (active). With CC/C=C\C/C=C\C/C=C\CCCCCCCC(=O)OC the Potency was “inactive”. In the case of Oc1ccc(C2(c3ccc(O)c(C4CCCCC4)c3)CCCCC2)cc1C1CCCCC1, the Potency is reported as 27.3 µM (active). With O=C(Nc1ccccc1)c1cc(Cl)ccc1O the Potency was “inactive”. With O=C(CCCCCCCCc1cccnc1)N1CCC(C=C(c2ccccc2)c2ccccc2)CC1 the Potency was “inactive”. In the case of Nc1cccnc1N, the Potency is reported as “inactive”. For CC(=O)[C@]1(O)Cc2c(O)c3c(c(O)c2[C@@H](O[C@H]2C[C@H](N)[C@H](O)[C@H](C)O2)C1)C(=O)c1ccccc1C3=O, the Potency was 0.298 µM (active). In the case of COCCC(=O)OC, the Potency is reported as “inactive”. With CC(C)(C)c1ccc(OC2CCCCC2O)cc1 (stereo not given) the Potency was “inactive”. For CCCOC(=O)c1ccc(O)cc1, the Potency was “inactive”. With C=CC(=O)OCC(Br)CBr (stereo not given) the Potency was “inactive”. With C[C@H]1O[C@@H](O[C@H]2CC[C@@]3(C)[C@H](CC[C@@H]4[C@@H]3C[C@@H](O)[C@]3(C)[C@@H](C5=CC(=O)OC5)CC[C@]43O)C2)C[C@H](O)[C@@H]1O[C@H]1C[C@H](O)[C@H](O[C@H]2C[C@H](O)[C@H](O[C@@H]3O[C@H](CO)[C@@H](O)[C@H](O)[C@H]3O)[C@@H](C)O2)[C@@H](C)O1 the Potency was “inactive”. For O=C1OC(=O)c2cc(-c3ccc4c(c3)C(=O)OC4=O)ccc21, the Potency was “inactive”. For COC(=O)c1ccc([N+](=O)[O-])cc1, the Potency was “inactive”. In the case of c1ccc(-c2ccc(C(c3ccccc3)n3ccnc3)cc2)cc1 (stereo not given), the Potency is reported as “inactive”. For CN1CC[C@H](c2c(O)cc(O)c3c(=O)cc(-c4ccccc4Cl)oc23)[C@H](O)C1, the Potency was 0.0668 µM (active). In the case of O=C1CCC/C=C\CCCCCCCCCC1, the Potency is reported as “inactive”. For CCNc1nc(NC(C)(C)C)nc(OC)n1, the Potency was “inactive”. In the case of CC(=O)Nc1ccc(N=Nc2cc(C)ccc2O)cc1, the Potency is reported as “inactive”. With Nc1c(Br)cc([N+](=O)[O-])cc1Br the Potency was “inactive”. With C/C=C/C(=O)OCC(C)C the Potency was “inactive”. In the case of CCN(CC)c1ccc(C=O)cc1, the Potency is reported as “inactive”. For COc1ccc(OC)c(N=Nc2c(O)ccc3ccccc23)c1, the Potency was “inactive”. For c1ccc(-c2ccccc2-c2ccccc2)cc1, the Potency was “inactive”.
